Source: PubChem
Rows were chosen to be rich in hits. Some 27% of all compounds tested hit in one or more screens of this group.
CYP2C9 activ – CYP2C9 (human) activation; recombinant CYP2C9, luciferin-H conversion, luminescence; hits give high values; factor 1 = untreated enzyme, 0 = blocked; activation factor at 5 µM; actives 1.4% (n = 96,000); P11712; AID 1024;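 active = activation factor of 2 or more for CYP2C9 at a 5 µM dose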;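 also: 0 = sulfaphenazole-blocked wells and 1 = vehicle-only wells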
CYP2C9 inh – human CYP2C9 inhibition; P11712; CYP2C9 Supersomes, luciferin-H conversion, luminescence; inhibition, % at 5 µM; actives 20% (n = 96,000);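 active = blocking of liver enzyme CYP2C9 beyond about 50% at 5 µM, limit read from the data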
CYP2C19 activ – cytochrome P450 2C19 (human) activation | P33261 | recombinant CYP2C19, luciferin-H EGE luminescence; hits give high values; 0 = fully inhibited enzyme, 1 = untreated enzyme | activation factor at 5 µM | 96,000 tested, under 10 active | AID 1025;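 active = activation factor of at least 2 at 5 µM in the primary screen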;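 also: 0 = wells with 2.5 mM tranylcypromine and 1 = vehicle-only wells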
Target sequence (P33261 whole entry, looked up): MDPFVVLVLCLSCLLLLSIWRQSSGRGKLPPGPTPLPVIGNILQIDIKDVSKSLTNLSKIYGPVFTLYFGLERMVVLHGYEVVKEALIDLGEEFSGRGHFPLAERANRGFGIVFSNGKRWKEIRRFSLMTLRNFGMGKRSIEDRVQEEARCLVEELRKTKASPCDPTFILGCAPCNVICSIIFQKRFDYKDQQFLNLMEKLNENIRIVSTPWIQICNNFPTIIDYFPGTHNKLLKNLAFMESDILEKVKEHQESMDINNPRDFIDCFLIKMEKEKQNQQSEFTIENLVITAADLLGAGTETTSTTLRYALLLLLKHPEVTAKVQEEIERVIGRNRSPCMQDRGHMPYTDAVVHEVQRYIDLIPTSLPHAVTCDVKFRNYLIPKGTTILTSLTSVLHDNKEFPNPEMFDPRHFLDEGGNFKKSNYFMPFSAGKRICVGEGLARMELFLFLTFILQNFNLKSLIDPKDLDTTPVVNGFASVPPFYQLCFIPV
CYP2C19 inhib – inhibitors of human CYP2C19; P33261; CYP2C19 Supersomes, luciferin-H EGE luminescence, 30 min; inhibition, % at 5 µM; actives 21% (n = 96,000); AID 778;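 active = CYP2C19 inhibition above a set limit at 5 µM in the primary screen, cut at about 50% in these data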;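 also: plate controls were negative control wells for no effect and 2.5 mM tranylcypromine positive control for full effect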
Cav3 T inh – human Cav3.2 channel inhibition, primary screen | AID 449739 | B-score at 10 µM | O95180 | Cav3.2-expressing cells, Fluo-4 calcium fluorescence FDSS; hits give low values | actives 4% (n = 100,000);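 active = single-dose well whose peak fluorescence ratio is a statistical outlier from its plate by either plate-standardised score or position-corrected B-score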
* = called active by the depositor; nt = no result shown.

SMILES | CYP2C9 activ | CYP2C9 inh | CYP2C19 activ | CYP2C19 inhib | Cav3 T inh
CC(=O)Nc1ccc(S(=O)(=O)NC2(C(F)(F)F)N=C(c3ccccc3)NC2=O)cc1 (stereo not given) | 1 | 3 | 1.1 | -9 | 0.87
CCOc1nc(NCc2ccco2)nc(Nc2ccc(OC)cc2)n1 | 0.6 | 35 | 0.7 | 32 | -1.9
COc1cccc(C2C=C(c3cccs3)Nc3ncnn32)c1OC (stereo not given) | 0.4 | 56* | 0.6 | 43 | -1.5
CCCCNS(=O)(=O)c1ccc2nc(SCC(=O)Nc3sccc3C#N)[nH]c2c1 | 0 | 97* | 0.3 | 69* | -3.5*
Cc1cc(C(=O)N/N=C2\CCCC(C)C2)n[nH]1 (stereo not given) | 1.1 | -10 | 1 | -4 | 0.34
c1ccc(C2=NNC(=NC3CC3)SC2)cc1 | 0.5 | 54* | 0.2 | 84* | 0.86
O=Cc1cccn1Cc1ccc(Cl)cc1Cl | 1.2 | -19 | 0.9 | 11 | -0.89
N#Cc1c(N)c(C(=O)c2ccc(Br)cc2)n2c1CCC2 | 1 | 2 | 1 | -3 | 0.18
COc1ccc(C(=O)N(CCCO)Cc2cc3c(C)ccc(C)c3[nH]c2=O)cc1OC | 0.6 | 43 | 0.8 | 16 | 0.42
CCCc1cc(Nc2cccc(OC)c2)n2ncnc2n1 | 0.7 | 34 | 0.4 | 55* | 0.13
CCOC(=O)CNc1c(-c2ccc(O)cc2)nc2ccccn12 | 1.1 | -6 | 1.1 | -5 | 0.73
COc1cccc(C2C=C(c3ccc(Br)s3)Nc3ncnn32)c1OC (stereo not given) | 0.2 | 83* | 0 | 98* | -0.65
C(=N\n1cnnc1)/c1ccc(N2CCOCC2)s1 | 0.8 | 19 | 0.4 | 60* | 0.29
COC(=O)CSc1n[nH]c(-c2ccncc2)n1 | 0.4 | 65* | 0.4 | 61* | -0.9
Fc1cc(F)c(F)c(SCCc2ccncc2)c1F | 0.3 | 74* | 0.2 | 81* | 0.22
COc1ccc(-c2cc(C(F)(F)F)nc(SCC(=O)N3CC(C)OC(C)C3)n2)cc1OC (stereo not given) | nt | nt | nt | nt | 0.52
CCC(C)(C)c1nnc(NC(=O)c2ccc([N+](=O)[O-])cc2)s1 | 1 | 3 | 1 | -5 | -0.048
COc1cccc(N2C(=O)C(O)=C(C(C)=O)C2c2ccc(OC)c(OC)c2)c1 (stereo not given) | 0.7 | 35 | 0.9 | 6 | 0.3
O=C(CCl)Nc1cccc(-c2cnc3ccccc3n2)c1 | 1.3 | -31 | 0.2 | 80* | 0.46
CC(C)C(=O)NCCc1nc(-c2ccccc2Cl)no1 | nt | nt | nt | nt | 0.68
Cc1ccc2c(c1)-c1cc(C)nn1C(c1sccc1C)N2 (stereo not given) | 0.4 | 56* | 0.2 | 79* | -0.087
COC(=O)c1ccc(N2CCOCC2)c(F)c1 | 0.6 | 42 | 0.6 | 36 | 1.3
CC(=O)Nc1ccc2c(c1)C(=O)N(c1ccc(C)cc1)C2=O | 0.6 | 38 | 0.8 | 18 | -0.088
CCCCN(C)C(=O)C1CCC(=O)N(c2cc(OC)c(OC)c(OC)c2)C1c1ccc(OC)cc1 (stereo not given) | nt | nt | nt | nt | 1.1
COc1ccccc1-c1nnc(NC(=O)c2ccc(S(=O)(=O)N(C)C)cc2)o1 | 1.2 | -15 | 1 | 2 | 0.57
SMILES | CYP2C9 activ | CYP2C9 inh | CYP2C19 activ | CYP2C19 inhib | Cav3 T inh
COC(=O)COc1ccc(S(=O)(=O)NCc2ccncc2)cc1 | 0.3 | 70* | 0 | 99* | nt
Cc1ccc(C(=O)Oc2ccc(C(=O)COC(=O)C3CC(=O)N(Cc4ccco4)C3)cc2)cc1 (stereo not given) | nt | nt | nt | nt | 0.21
CC1=C(C(=O)NC2CCCC(C)C2C)C2(CCCCC2)OC1=O (stereo not given) | 0.9 | 10 | 0.8 | 18 | -3.4
O=C(CSc1ccc(Cl)cc1)c1ccco1 | 0.8 | 16 | 0.9 | 13 | 0.21
Cc1nn2cc(-c3ccccc3)nc2[nH]c1=O | 0.3 | 74* | 0.9 | 5 | -0.34
N#CCn1c(C2CCCCC2)nc2ccccc2c1=O | 0.3 | 65* | 0.3 | 70* | -0.2
COc1cc(Cn2cnnn2)ccc1O | 1.6 | -64 | 1.1 | -5 | -0.14
Cc1ccc(-n2ncc(N(C)C)c(Cl)c2=O)cc1 | 1.1 | -5 | 0.9 | 15 | nt
CC(=O)N(C)c1ccc(NC(=O)c2cnn(C)c2)cc1 | 0.9 | 9 | 0.9 | 11 | 1.2
CC(C)(C)N1CC(c2nc3ccccc3n2Cc2ccccc2)CC1=O (stereo not given) | 0.2 | 79* | 0.5 | 50 | 0.21
c1ccc(Cc2nn[nH]n2)cc1 | 1 | -2 | 1.2 | -18 | -0.0042
CC(C)N(C(=O)CSc1nnnn1C1CCCC1)C(C)C | 0.7 | 28 | 0.2 | 81* | -3.7*
COCCNC(=O)CSc1nc2ccccc2c(=O)n1-c1cccc(OC)c1 | 0.3 | 65* | 0.2 | 82* | -0.0069
Cc1ccc2[nH]c(=O)c(CN(CCCO)S(=O)(=O)c3c(C)ccc4nsnc34)cc2c1 | 0.3 | 65* | 1 | 3 | 0.42
COc1ccc(-c2nnc3n2N=C(c2cccc(Br)c2)CS3)cc1OC | 0.6 | 44 | 0.6 | 36 | 0.77
CCC(=O)Nc1cc(C(=O)OCC(=O)c2ccccc2Cl)ccc1C | 2.1* | -109 | 0.7 | 27 | 0.24
OCC[C@H]1C[C@@H](O)[C@H](O)[C@@]2(CCCO2)O1 | nt | nt | nt | nt | 0.78
O=C(NCc1ccc2c(c1)OCO2)c1ccc2c(c1)S(=O)(=O)c1ccccc1C2=O | nt | nt | nt | nt | -1.2
CCCSc1nc(N2CCOCC2)c2c(c1C#N)CC(C)(C)SC2 | 0.3 | 66* | 0.7 | 35 | -0.64
CC1CC(C)CN(C(=O)c2ccc3c(c2NCCO)C(=O)c2ccccc2C3=O)C1 (stereo not given) | 0.1 | 95* | 0.1 | 94* | -1.5
O=c1[nH]c2ccccc2n1CCCN1CCN(C(c2ccccc2)c2ccccc2)CC1 | nt | nt | nt | nt | -5*
O=c1cc(-c2ccccc2)nc2nc(SCc3ccccc3)[nH]n12 | 0.1 | 90* | 1 | 1 | -4.6*
N#Cc1nc(Cc2cccc3ccccc23)oc1NCC1CCCO1 (stereo not given) | 0.3 | 72* | 0.2 | 84* | 1.2
O=c1cc(N2CCN(c3ccccc3F)CC2)[nH]c(=O)n1-c1ccc(Br)cc1 | nt | nt | nt | nt | 0.7
